# Screening results: PubChem BioAssay, National Center for Advancing Translational Sciences (NCATS)
# GALK inhibitor: inhibitors of human galactokinase. P51570. Purified GALK, Kinase-Glo residual ATP luminescence. Potency, µM (series often up to 57.5 µM), without a hit: at the top dose activity change, negative = inhibition, hits mostly inhibitors. 270,000 compounds, 0.007% hits. AID 1868; note: potency is the fitted concentration of half-maximal effect; % is set by controls: 0 for no effect and ±100 for the full control effect
# Target sequence (P51570 whole entry, looked up): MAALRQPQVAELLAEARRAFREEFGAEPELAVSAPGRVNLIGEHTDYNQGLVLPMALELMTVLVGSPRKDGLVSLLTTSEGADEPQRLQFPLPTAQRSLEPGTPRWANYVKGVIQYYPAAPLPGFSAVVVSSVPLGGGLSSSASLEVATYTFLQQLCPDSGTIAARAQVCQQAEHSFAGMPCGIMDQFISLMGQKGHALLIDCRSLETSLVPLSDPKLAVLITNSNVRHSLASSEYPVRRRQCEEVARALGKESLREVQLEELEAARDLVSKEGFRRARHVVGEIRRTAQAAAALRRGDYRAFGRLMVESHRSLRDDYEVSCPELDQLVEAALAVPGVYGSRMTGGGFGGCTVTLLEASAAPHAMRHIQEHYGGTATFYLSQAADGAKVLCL
#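 Luminescence from leftover ATP (Ultra-Glo luciferase/luciferin) served as read-out after a 1 h room-temperature reaction of 5 nM GALK with 35 uM ATP and 100 uM galactose.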
# Tb PFK block: T. brucei PFK enzyme inhibition | AID 485367 | Potency, µM (doses to about 57.5 µM), for inactives: at the top dose activity, negative = inhibition, most hits filed as inhibitors | T. brucei PFK, ADP-Glo luminescence | 330,000 compounds, 0.17% hits;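 note: potency is the fitted concentration of half-maximal effect; 0% = uninhibited 1x PFK enzyme wells and -100% = no-enzyme wells; nearly all actives have a fitted effect of over 60% in size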
#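 1.25 nM PFK with 0.5 mM F6P and 0.1 mM ATP in 0.1 M TEA pH 8.0, 5 mM MgCl2, incubated 45 min at room temperature; ADP measured by ADP-Glo luminescence; compounds titrated up to 57 uM.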
# PKM2 act: PKM2 (human) enzyme activation; Potency, µM (doses to about 57.5 µM), without a hit: top-dose activation, usual class: activators; 260,000 compounds, 0.34% hits; P14618; purified PKM2, Kinase-Glo ATP luminescence, activation; response scale: 0% is enzyme alone, no compound; note: potency is the fitted concentration of half-maximal effect; % is set by controls: 0 for no effect and ±100 for the full control effect; nearly all actives have a fitted effect of over 55% in size
#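 ATP formation by purified human PK-M2, quantified via coupled luciferase luminescence after 1 h at room temperature with 0.1 mM ADP and 0.5 mM PEP final.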
# Luc counter: blocks Kinase-Glo luciferase, a counter-screen artifact; 200,000 compounds, 0.28% hits; Potency, µM (series often up to 38.3 µM), for inactives: at the highest dose activity change, negative = inhibition, most hits filed as inhibitors; Q27757; Kinase-Glo luciferase, ATP luminescence, 8 min; AID 1379; note: potency is the fitted concentration of half-maximal effect; % is set by controls: 0 for no effect and ±100 for the full control effect; nearly all actives have a fitted effect of over 60% in size
#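 Compounds were added to a substrate mix at pH 7.2 (50 mM imidazole, 10 uM ATP, within the enzyme's linear range), followed by Kinase-Glo detection reagent; luminescence was measured after 8 minutes at ambient temperature.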
# CBFb RUNX1 block: blocks binding between human CBF-beta and RUNX1; Q01196+Q13951; AlphaScreen CBFb-His/RUNX1-biotin binding, biochemical; Potency, µM (series often up to 59.8 µM), inactives show at the highest dose activity, negative = inhibition, usual class: inhibitors; 230,000 tested, under 10 active; AID 1477; note: % of control where 0% means no effect
#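 AlphaScreen proximity signal reports loss of binding between His-tagged CBF-beta and biotin-labelled RUNX1, each at 30 nM. Proteins are pre-associated for 20 minutes, compounds added for 15 minutes, then beads for 90 minutes, all at ambient temperature.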
# * marks the source's active call; other numbers are inactive results; u = inconclusive; x = no result shown; ! = not confirmed by another sample; [ ] = another dose, or the depositor's remark. Most compounds without a hit are left out; they make up all but 0.56% or so of the library. Calls come from the whole dose curve; as a rule, active = well fitted curve in the direction sought with a large enough effect; inconclusive = small, poorly fitted or top-dose-only effect, or another doubt; inactive = no such curve, though single readings can be large; an effect the other way counts as inactive or inconclusive.
SMILES,GALK inhibitor,Tb PFK block,PKM2 act,Luc counter,CBFb RUNX1 block
COc1ccc2nc(/N=C\N(C)C)sc2c1,-1%,-1%,0%,-8%,7%
O=S(=O)(c1ccc2c(c1)OCCO2)N1CCC(n2nnc3cc(F)ccc32)CC1,-2%,-4%,8.9µM*,2%,-4%
O=C(c1ccc2c(=O)n(Cc3ccco3)c(=S)[nH]c2c1)N1CCN(c2ccccc2)CC1,-3%,3%,13µM*,-3%,-1%
CSCC[C@H](NC(=O)[C@H](CC(C)C)NC(=O)[C@H](Cc1c[nH]c2ccccc12)NC(=O)[C@H](CCC(N)=O)NC(=O)[C@@H](NC(=O)[C@H](Cc1ccccc1)NC(=O)[C@H](CC(=O)O)NC(=O)[C@H](CCC(N)=O)NC(=O)[C@H](C)NC(=O)[C@H](CCCNC(=N)N)NC(=O)[C@H](CCCNC(=N)N)NC(=O)[C@H](CO)NC(=O)[C@H](CC(=O)O)NC(=O)[C@H](CC(C)C)NC(=O)[C@H](Cc1ccc(O)cc1)NC(=O)[C@H](CCCCN)NC(=O)[C@H](CO)NC(=O)[C@H](Cc1ccc(O)cc1)NC(=O)[C@H](CC(=O)O)NC(=O)[C@H](CO)NC(=O)[C@@H](NC(=O)[C@H](Cc1ccccc1)NC(=O)[C@@H](NC(=O)CNC(=O)[C@H](CCC(N)=O)NC(=O)[C@H](CO)NC(=O)[C@@H](N)Cc1cnc[nH]1)[C@@H](C)O)[C@@H](C)O)C(C)C)C(=O)N[C@@H](CC(N)=O)C(=O)N[C@H](C(=O)O)[C@@H](C)O,x,x,x,x,12%
CCOc1ccc2nc(NC(=O)c3ccoc3C)sc2c1,13%,-24%,-35%,2.8µM*,-11%
Cc1cccc2cc3c(nc12)SC(=NCC1CCCO1)N(Cc1ccco1)C3 (stereo not given),2%,-1%,11µM*,x,-14%
COc1cccc(NS(=O)(=O)c2ccc3c(c2)n(C)c(=O)c(=O)n3C)c1,0%,0%,1.1µM*,-2%,6%
O=C1C(C2=C(O)c3ccccc3C2=O)=Nc2ccccc21,u,18%,-9%,11µM*,-21%
Cc1ccc2nc3c(cc2c1)CN(Cc1ccco1)C(=NCC1CCCO1)S3 (stereo not given),0%,3%,u,2%,3%
O=c1c(Cl)c(NCCCO)cnn1-c1nc2ccccc2[nH]1,0%,-3%,-62%,11µM*,-1%
CCOC(=O)c1c(-c2ccc(C)o2)csc1NC(=S)NC(=O)c1ccccc1Br,-1%,-12%,3.2µM*,0%,-1%
N#CCc1ccccc1[N+](=O)[O-],x,x,x,x,8%[21.7 µM]
Fc1cccc(CNc2ncnc3ccc(-c4cccnc4)cc23)c1,x,-2%,x,x,x
Cc1cccc(C(=O)O)c1C[C@H]1NCC[C@H]2c3ccccc3N[C@@H]12,x,x,x,-5%[7.66 µM],x
Brc1cccc(-c2nnc(SCc3nc4ccccc4[nH]3)o2)c1,-1%,1%,u,-2%,3%
N[C@@H](COC(c1cccc(F)c1)c1ccccc1OCc1ccccc1)C(=O)O (stereo not given in full),x,x,x,x,18%
CCOC(=O)c1cnc(Nc2nc3ccccc3o2)nc1C,8%,8%,-49%,2µM*,2%
C=CCC(O)[C@H](Cc1cnc2ccccc2c1)[C@H](/C=C/CCCC)c1ccccc1 (stereo not given in full),x,x,x,x,11%
CC(C)Cn1c(N)c(C(=O)CSc2nncs2)c(=O)n(C)c1=O,x,-2%,x,x,x
Cc1cc2oc(=O)cc(Cn3ncc(Cl)c(Cl)c3=O)c2cc1Cl,-1%,4%,-5%,2%,11%
CCC(N)(C(=O)O)c1ccc(C(=O)O)cc1 (stereo not given),x,x,x,x,-12%
COc1cccc2oc(-c3ccc(O)cc3)cc(=O)c12,x,x,x,-19%,22%[21.7 µM]
CCC(CC)=NNc1ccc(S(N)(=O)=O)cc1[N+](=O)[O-],0%,1%,18µM*,x,-9%
CCNS(=O)(=O)c1ccc(NC(=O)c2ccc(Cn3cc([N+](=O)[O-])cn3)o2)cc1,-1%,u,18µM*,x,-1%
O=C(O)c1ccc(-c2ccc3cc(C45CC6CC(CC(C6)C4)C5)c(O)cc3c2)cc1,x,x,x,x,-21%
SMILES,GALK inhibitor,Tb PFK block,PKM2 act,Luc counter,CBFb RUNX1 block
COc1ccc(C2Nc3ccccc3C(=O)N2Cc2ccco2)cc1CN1C(=O)c2ccccc2C1=O (stereo not given),5%,-2%,20µM*!,5%,-22%
c1ccc(CSc2ncnc3c2cnn3Cc2ccccc2)cc1,1%,-1%,5µM*,-3%,17%
Cc1cc(C)n2nc(SCc3cc(=O)oc4cc(C)c(C)cc34)nc2n1,-4%,-5%,-9%,-1%,-15%
O=C1c2ccccc2C(=O)c2c(O)ccc(O)c21,x,x,x,1%,u
Cc1ccc(-n2nc(-c3ccco3)cc2C(=O)O)c(C)c1,11%,-24%,28µM*,-1%,u
Nc1ccccc1N=Cc1ccc(-c2cccc(Cl)c2)o1,0%,-6%,28µM*,-3%,-22%
Cc1ccc(-c2nn(-c3cccc(F)c3)cc2CN(Cc2nccn2C)C(C)C)o1,9%,-13%,u,x,-10%
Cc1cc(=O)[nH]c(N/N=C/c2sccc2C)n1,-1%,1%,-38%,11µM*,-2%
Cc1ccc(S(=O)(=O)c2c(N)n(Cc3ccco3)c3nc4ccccc4nc23)cc1,-2%,-1%,u,-6%,6%
